Holding throughout (experiment): Confirmatory Screen for Target Class Profiling of Small Molecule Inhibitors of Methyltransferases (AID 1745852); on activity change, negative = inhibition: on the % scale 0 is the no-effect control and ±100 the full control effect
Assay [1] deals with Catechol O-methyltransferase (Homo sapiens) (UniProt P21964). The conditions noted are these: MTase-Glo luminescence, SAH detection, recombinant enzyme; measured here: COMT max response; stronger effect = lower value.
Sequence of Catechol O-methyltransferase (Homo sapiens) (P21964 whole entry, looked up): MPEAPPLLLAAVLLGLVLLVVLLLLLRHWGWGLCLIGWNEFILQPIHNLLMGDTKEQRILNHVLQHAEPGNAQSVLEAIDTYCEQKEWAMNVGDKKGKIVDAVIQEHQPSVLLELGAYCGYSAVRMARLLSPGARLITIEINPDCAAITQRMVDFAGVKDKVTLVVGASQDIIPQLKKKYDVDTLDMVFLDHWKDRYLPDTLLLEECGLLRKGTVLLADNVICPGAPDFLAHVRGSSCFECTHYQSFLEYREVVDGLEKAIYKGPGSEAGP
Assay [2] addresses Guanidinoacetate N-methyltransferase (Homo sapiens) (UniProt Q14353). The conditions noted are these: MTase-Glo luminescence, SAH detection, recombinant enzyme; activity change, negative = inhibition: at 57.3 µM (top of the series) unless noted; series mostly up to 57.3 µM.
Assay [3] concerns the target Nicotinamide N-methyltransferase (Homo sapiens) (UniProt P40261). The conditions noted are these: MTase-Glo luminescence, SAH detection, recombinant enzyme; measured here: NNMT max response; stronger effect = lower value.
Assay [4] concerns the target Phenylethanolamine N-methyltransferase (Homo sapiens) (UniProt P11086). The conditions noted are these: MTase-Glo luminescence, SAH detection, recombinant enzyme; measured here: PNMT max response; stronger effect = lower value.

Activity calls are given as the source filed them. The call rests on the fitted dose curve.
Potency means the concentration at half of the fitted maximal effect.

Sequence of Nicotinamide N-methyltransferase (Homo sapiens) (P40261 whole entry, looked up): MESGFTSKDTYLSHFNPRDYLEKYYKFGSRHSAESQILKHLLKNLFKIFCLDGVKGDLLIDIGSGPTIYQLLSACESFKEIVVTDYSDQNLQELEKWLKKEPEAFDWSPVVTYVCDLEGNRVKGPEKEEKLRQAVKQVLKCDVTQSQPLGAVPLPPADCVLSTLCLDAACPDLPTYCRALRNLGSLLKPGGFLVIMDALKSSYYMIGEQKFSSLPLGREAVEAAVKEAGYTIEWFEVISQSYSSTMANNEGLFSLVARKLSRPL
Sequence of Phenylethanolamine N-methyltransferase (Homo sapiens) (P11086 whole entry, looked up): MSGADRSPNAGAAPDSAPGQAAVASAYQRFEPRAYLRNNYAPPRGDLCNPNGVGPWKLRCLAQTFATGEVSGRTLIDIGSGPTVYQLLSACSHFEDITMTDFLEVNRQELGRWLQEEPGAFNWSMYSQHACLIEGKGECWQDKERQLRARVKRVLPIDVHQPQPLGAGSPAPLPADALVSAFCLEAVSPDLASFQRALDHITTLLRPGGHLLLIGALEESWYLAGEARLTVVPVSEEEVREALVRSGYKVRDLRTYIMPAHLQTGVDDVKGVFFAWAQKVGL

For the compound `Cc1ccc(CNC(=O)c2ccc3c(=O)[nH]c4c(C(=O)NC(C)C)sc(=S)n4c3c2)cc1`, the activity in assay [1] is -30.2%; in assay [3], -65.3%; in assay [4], -17.2%. In addition, the activity change, negative = inhibition in assay [2] was -7.1%.
The corresponding values for `COc1cccc(-c2ccccc2NC(=O)C2CCN(CC=C(C)C)CC2)c1` are 0.831%, -3.23%, -3% and 3.69%.
On to `CCOc1cc(CNc2ccc(C(=O)O)cc2)ccc1OCc1ccccc1`, for which the values for the activity in assay [1], in assay [3] and in assay [4] were -41.3%, -22.2% and -2.65%, respectively. Besides, the activity change, negative = inhibition in assay [2] was 0.912%.
The corresponding values for `COC(=O)C(Cc1c[nH]c2ccccc12)NC(=O)c1ccccc1Br` (stereo not given) are -2.16%, -4.76%, -7.16% and 0%.
On the same counts, the results for `Cc1cccc(N2CCN(C(=O)c3ccc4c(=O)[nH]c5c(C(=O)NC(C)C)sc(=S)n5c4c3)CC2)c1C` are -37.2%, -76.7%, -28.7% and 0.0257%.
Regarding `COc1ccccc1-c1[nH]nc2ncc(C(=O)N3CCN(Cc4ccccc4)CC3)nc12`, the activity in assay [1] was -51.3%; in assay [3] it was -37.2%; in assay [4], -61.8%. Further, the Potency in assay [2] was 35 µM (active).
Consider `Cc1ccccc1-c1[nH]nc2ncc(-c3c(C)noc3C)nc12`, for which the activity was -14.4% in assay [1], -31.8% in assay [3] and -28.1% in assay [4]. The activity change, negative = inhibition in assay [2] was -10.5% [at 85.7 µM].
The corresponding values for `CCNc1nccc(N2CCC(CC(=O)N3CCN(c4ccccc4F)CC3)CC2)n1` are 6.4%, 2.88%, 5.27% and 4.58%.
On the same counts, the results for `Cc1nccn1CCC1CCN(c2nccc(-c3ccccn3)n2)CC1` are 9.05%, 5.85%, 7.66% and 8.46%.
On the same counts, the results for `O=C(NCc1cccc(F)c1)c1nc2c(o1)CCN(CC1CCCC1)CC2` are 5.53%, 5.46%, -10.1% and 18.3% [at 85.7 µM].
For `Cc1nc2c3ccccc3n3c(CCCC(=O)NCCCN(C)Cc4ccccc4)nnc3n2n1`, the activity was -2.29% in assay [1], -3.81% in assay [3] and -3.01% in assay [4]. In addition, the activity change, negative = inhibition in assay [2] turned out to be 0%.
The corresponding values for `O=C(Nc1ccc2c(N3CCOCC3)ncnc2c1)c1cccc(Cl)c1` are -10.9%, -7.95%, -22.8% and -4.21%.
`COc1cccc(Nc2ccnc(-c3nnc(C)n3C3CCCCC3)c2)c1`: the activity in assay [1] is 7.43%; in assay [3], -22.9%; in assay [4], 8.64%. Besides, the activity change, negative = inhibition in assay [2] worked out at 17.8% [at 85.7 µM].
On the same counts, the results for `COc1ccc(CC(=O)Nc2ccc3ncnc(N4CCCC4)c3c2)c(Cl)c1` are -2.51%, -30.7%, -8.25% and -0.581%.
The corresponding values for `O=C(CCn1c(=O)[nH]c2cc(S(=O)(=O)N3CCCCC3)ccc21)Nc1ccc(Cl)cc1` are -1.03%, -18.8%, -3.3% and 0%.
For `CCN(CCc1nc2ccc(C)cc2[nH]1)C(=O)c1ccccc1C1CCNC1` (stereo not given), the activity in assay [1] was 6.01%; in assay [3], 7.78%; in assay [4], 8.18%. The activity change, negative = inhibition in assay [2] was determined as 8.24%.
On the same counts, the results for `Cn1c(=O)n(C)c2cc(S(=O)(=O)N3CCN(C4CCCCC4)CC3)c(Cl)cc21` are -1.77%, -10.5%, -13.7% and 2.61%.
The corresponding values for `CCN(CC)CCNC(=O)CCCc1nnc2n3nc(-c4ccccc4)nc3c3ccccc3n12` are -2.75%, -0.56%, -1.77% and 0.717%.
On the same counts, the results for `O=C(NCCc1ccccc1)c1ccc(CN2C(=O)CCn3nc(-c4ccccc4)cc32)cc1` are -6.47%, -28.8%, -5.57% and 0.906%.
As to `Cc1noc2c(NC3CCN(C)CC3)cc(-c3cccs3)nc12`, the activity is 7.59% in assay [1], 0.3% in assay [3] and -6.76% in assay [4]. For the same compound, the activity change, negative = inhibition in assay [2] was found to be 13.7% [at 85.7 µM].
The corresponding values for `CCCCNC(=O)c1cccc(-c2cc(N3CCN(C)CC3)nc(N)n2)c1` are -2.86%, -3.76%, -4.09% and -5.28%.
In the case of `CC1(C(=O)NC2CCCCCC2)Cn2c(c(-n3cccc3)c3ccccc32)C(=O)N1CC1CCCO1` (stereo not given), the activity in assay [1] is 4.7%; in assay [3], -46.9%; in assay [4], 0%. Besides, in assay [2], the activity change, negative = inhibition was determined as 0.126%.
On the same counts, the results for `Cc1cnc(CCNC(=O)c2n[nH]c(=O)c3ccccc23)n1C1CCCCC1` are -2.57%, -0.405%, -2.34% and 5.31%.
For the compound `Cc1cnc(CCNC(=O)c2cccs2)n1C1CCC1`, the figures for the activity in assay [1], in assay [3] and in assay [4] were 0.518%, 8.96% and 6.31%, respectively. Moreover, in assay [2], the activity change, negative = inhibition turned out to be 3.29%.
The corresponding values for `Cc1nc2cccnc2n1CC1CCCN(S(=O)(=O)c2ccc3c(c2)OCCO3)C1` (stereo not given) are 2.68%, -4.66%, -0.0682% and -0.116%.
The corresponding values for `COCCCN1C(=O)c2cc3c(OC)ccc(OC)c3n2CC1(C)C(=O)NC1CCCCC1` (stereo not given) are -9.18%, -20.2%, -10% and -5.66%.
On to `CN1CCN(C)c2cnc(-c3cnn(Cc4ccccc4)c3)cc2C1`, for which the activity in assay [1] was determined as 6.86%; in assay [3], 6.62%; in assay [4] it was 8.78%. Further, in assay [2], the activity change, negative = inhibition came to 5.27% [at 85.7 µM].
The corresponding values for `CCN(CC)CCCNC(=O)CCc1nnc2n(Cc3ccc(F)cc3)c(=O)c3ccccc3n12` are 2.05%, -4.75%, 1.85% and 0%.
As for `COc1ccc(CN2C(=O)c3cc4ccccc4n3CC2(C)C(=O)NCc2ccccc2)cc1OC` (stereo not given), the activity in assay [1] is 4.11%; in assay [3], -57.8%; in assay [4], 1.95%. Further, the activity change, negative = inhibition in assay [2] was 0%.
Consider `CCOc1cc(OCC)c2c(-c3ccccc3)cc(=O)oc2c1`, for which the activity in assay [1] was -64.6%; in assay [3], -49.7%; in assay [4] it was -65.2%. For the same compound, in assay [2], the Potency is 15.2 µM (active).

The record behind these values is PubChem BioAssay (NCATS).
